In all, about 5,500 compounds went through this assay and about 2,000 (36%) were called active. About 18% were inconclusive and are not listed. Cut-off read from the data, not from the text of the source: active = normalized growth mostly below about 0.91 (no sharp cut-off); inconclusive = no clear call, values can overlap the other calls; inactive = mostly above about 0.92. This is one part of the list.
Test: chemical genetic growth profiling, strain panel (AID 1159580);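 note: tested at 20 µM; growth read once vehicle control cultures reached saturation at 30 °C; 1 = growth at the plate median or of vehicle wells; lower values mean less growth of the strain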
Conditions: S. cerevisiae deletion strains, growth OD

Measured: normalized growth

C/C=C/C(=O)N(CC)c1ccccc1C
inactive: locus YAL021C, strain ccr4, stronger effect = lower value 1.02 | locus YAL026C, strain drs2, stronger effect = lower value 1.01 | locus YAL030W, strain snc1, stronger effect = lower value 1 | locus YBL061C, strain skt5, stronger effect = lower value 0.995 | locus YBR009C, strain hhf1, stronger effect = lower value 1.02 | locus YBR023C, strain chs3, stronger effect = lower value 1.01 | locus YBR171W, strain sec66, stronger effect = lower value 1 | locus YBR231C, strain swc5, stronger effect = lower value 1 | locus YBR279W, strain paf1, stronger effect = lower value 1 | locus YCL011C, strain gbp2, stronger effect = lower value 0.997 | locus YCL016C, strain dcc1, stronger effect = lower value 0.998 | locus YCL061C, strain MRC1, stronger effect = lower value 1.01 | locus YCL069W, strain vba3, stronger effect = lower value 1.01 | locus YCR088W, strain abp1, stronger effect = lower value 1 | locus YDL005C, strain med2, stronger effect = lower value 1 | locus YDL040C, strain nat1, stronger effect = lower value 1 | locus YDR001C, strain nth1, stronger effect = lower value 1 | locus YDR069C, strain doa4, stronger effect = lower value 1.02 | locus YDR137W, strain rgp1, stronger effect = lower value 1.02 | locus YDR159W, strain sac3, stronger effect = lower value 1 | locus YDR195W, strain ref2 0.986 | locus YDR297W, strain sur2, stronger effect = lower value 1 | locus YDR334W, strain swr1, stronger effect = lower value 0.997 | locus YDR335W, strain msn5, stronger effect = lower value 1.01 | locus YDR392W, strain spt3, stronger effect = lower value 0.942 | locus YEL003W, strain gim4, stronger effect = lower value 1.01 | locus YEL037C, strain rad23, stronger effect = lower value 1.01 | locus YEL061C, strain CIN8 (second series), stronger effect = lower value 1.01 | locus YER015W, strain faa2, stronger effect = lower value 1.01 | locus YER016W, strain bim1, stronger effect = lower value 1.01 | locus YER111C, strain swi4, stronger effect = lower value 0.995 | locus YER155C, strain BEM2 (second series), stronger effect = lower value 1.01 | locus YFR010W, strain ubp6, stronger effect = lower value 1.02 | locus YGL167C, strain pmr1, stronger effect = lower value 1 | locus YGL173C, strain kem1, stronger effect = lower value 1.01 | locus YGL227W, strain vid30, stronger effect = lower value 1.01 | locus YGL240W, strain doc1, stronger effect = lower value 1.02 | locus YGL253W, strain hxk2, stronger effect = lower value 1.01 | locus YHR013C, strain ard1, stronger effect = lower value 1.01 | locus YHR027C, strain rpn1, stronger effect = lower value 1.02 | locus YHR030C, strain SLT2, stronger effect = lower value 1.03 | locus YHR079C, strain IRE1, stronger effect = lower value 1.02 | locus YHR142W, strain chs7, stronger effect = lower value 1.02 | locus YJL092W, strain hpr5, stronger effect = lower value 1 | locus YJL095W, strain BCK1 (second series), stronger effect = lower value 1 | locus YJL095W, strain BCK1, stronger effect = lower value 0.977 | locus YJL115W, strain asf1, stronger effect = lower value 1 | locus YJL129C, strain trk1, stronger effect = lower value 1.03 | locus YJL154C, strain vps35, stronger effect = lower value 1.01 | locus YJL164C, strain tpk1, stronger effect = lower value 1.01 | locus YJL166W, strain qcr8, stronger effect = lower value 1.02 | locus YJL187C, strain SWE1, stronger effect = lower value 1.01 | locus YJR066W, strain TOR1, stronger effect = lower value 0.966 | locus YKL160W, strain elf1, stronger effect = lower value 1.01 | locus YKR026C, strain gcn3, stronger effect = lower value 1.01 | locus YKR091W, strain srl3, stronger effect = lower value 1 | locus YLL001W, strain dnm1, stronger effect = lower value 0.996 | locus YLL026W, stronger effect = lower value 1.01 | locus YLL041C, strain sdh2, stronger effect = lower value 1.01 | locus YLR027C, strain aat2, stronger effect = lower value 0.996 | locus YLR113W, strain HOG1, stronger effect = lower value 0.969 | locus YLR221C, strain rsa3, stronger effect = lower value 1 | locus YLR258W, strain gsy2, stronger effect = lower value 1.01 | locus YLR262C, strain YPT6 (second series), stronger effect = lower value 1 | locus YLR320W, strain mms22, stronger effect = lower value 1 | locus YLR342W, strain FKS1, stronger effect = lower value 1 | locus YLR357W, strain rsc2, stronger effect = lower value 1.02 | locus YLR370C, strain arc18, stronger effect = lower value 1.01 | locus YLR384C, strain iki3, stronger effect = lower value 0.998 | locus YML120C, strain ndi1, stronger effect = lower value 1 | locus YMR058W, strain fet3, stronger effect = lower value 1.02 | locus YMR125W, strain sto1, stronger effect = lower value 1.01 | locus YMR129W, stronger effect = lower value 1 | locus YMR205C, strain PFK2, stronger effect = lower value 1.01 | locus YMR231W, strain pep5, stronger effect = lower value 1.01 | locus YNL071W, strain lat1, stronger effect = lower value 1 | locus YNL183C, strain NPR1, stronger effect = lower value 0.975 | locus YNL209W, strain ssb2, stronger effect = lower value 1 | locus YNL248C, strain rpa49, stronger effect = lower value 0.993 | locus YNL322C, strain KRE1 (second series), stronger effect = lower value 1.01 | locus YNR049C, strain mso1, stronger effect = lower value 1.01 | locus YOR001W, strain rrp6, stronger effect = lower value 1.03 | locus YOR070C, strain gyp1, stronger effect = lower value 1 | locus YOR080W, strain dia2, stronger effect = lower value 1 | locus YOR083W, strain WHI5, stronger effect = lower value 1.02 | locus YOR106W, strain vam3, stronger effect = lower value 1.04 | locus YOR231W, strain MKK1, stronger effect = lower value 1.02 | locus YOR265W, strain rbl2, stronger effect = lower value 1 | locus YOR270C, strain vph1, stronger effect = lower value 0.999 | locus YOR290C, strain snf2, stronger effect = lower value 1.01 | locus YPL051W, strain arl3, stronger effect = lower value 1 | locus YPL078C, strain atp4, stronger effect = lower value 1.02 | locus YPL106C, strain sse1, stronger effect = lower value 1.01 | locus YPL240C, strain hsp82, stronger effect = lower value 1 | locus YPL256C, strain CLN2, stronger effect = lower value 0.986

Reference: PubChem BioAssay AID1159580 (chemical genetic matrix, 2015)
